Screening results (PubChem)
A selection: hits, their analogues and other compounds. The true share with any hit is near 3.4%.
PNC inhibitor: inhibitors of perinucleolar compartment assembly | 3.1% of 140,000 active | activity change (PNC), negative = inhibition, % at 10 µM | PC3M PTB-GFP, PNC prevalence imaging, 16 h; active compounds read low;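 active means readout at or below -70, meaning at least 70% loss of cells showing the perinucleolar compartment, a nuclear body marking cancer cells; inconclusive means readout between -30 and a set limit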;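 further: plate controls were DMSO wells for no effect and camptothecin positive control wells for full effect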
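PC3M cells stably expressing PTB-GFP, 750–1000 cells/well, treated 16 h at 37 °C with compound (23 nl of library stock), in duplicate. After paraformaldehyde fixation and Hoechst stain, imaged at 20x; PNC prevalence scored by image analysis.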
HTT ATP protect: Huntington cell model cytoprotection by ATP luminescence; 0.14% of 230,000 active; AID 1471; PC12 HTT-Q103 induced, cytoprotection, ATP luminescence, 40 h; Potency, µM (highest dose often 56.4 µM), inactives show cytoprotection (ATP increase), usual class: activators; further: potency means the concentration at half of the fitted maximal effect; % of control where 0% means no effect; nearly all actives have a fitted effect of over 45% in size
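Stable PC12 Q103-GFP cells in serum-supplemented, phenol red-free DMEM; induction by tebufenozide at 100 nM final; compound dose series; cell viability quantified luminescently from ATP.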
HTT aggregate: inhibitors of mutant huntingtin aggregate formation in PC12 cells. Potency, µM (top dose mostly 46.1 µM), for the others: at the top dose activity change, negative = inhibition, hits mostly inhibitors. AID 1688. 1.1% of 220,000 active. PC12 HttQ103-GFP aggregates, Acumen cytometry, 40 h; further: potency means the concentration at half of the fitted maximal effect; on the % scale 0 is the no-effect control and ±100 the full control effect; nearly all actives have a fitted effect of over 60% in size
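Read-out: GFP aggregate count by laser scanning cytometer (488 nm excitation, 500-530 nm emission, 1–25 µm objects >6 SD above background). Cells: PC12, inducible HTTex1-Q103-GFP, 100 nM tebufenozide; compounds titrated.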
IMPase cell inh: membrane-permeable compound that blocks inositol monophosphatase | P97697 | CHO-M1 cells, IP1 accumulation, HTRF TR-FRET ratio | inhibition (IP1 accumulation), % at 46.1 µM | 120,000 tested, under 10 active; active means well fitted curve in the direction sought with a large enough effect in the signal ratio, not every such curve was filed as active; inconclusive means small, poorly fitted or top-dose-only effect, or a change in a side signal; inactive means no such curve, though single readings can be large or run the other way; the % refers to the signal ratio;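 further: cells stimulated with carbachol in lithium chloride buffer; plate controls were DMSO basal wells for no effect and reference inhibitor wells for full effect; higher means more IMPase inhibition seen as more IP1 and lower FRET ratio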
Target sequence (P97697 whole entry, looked up): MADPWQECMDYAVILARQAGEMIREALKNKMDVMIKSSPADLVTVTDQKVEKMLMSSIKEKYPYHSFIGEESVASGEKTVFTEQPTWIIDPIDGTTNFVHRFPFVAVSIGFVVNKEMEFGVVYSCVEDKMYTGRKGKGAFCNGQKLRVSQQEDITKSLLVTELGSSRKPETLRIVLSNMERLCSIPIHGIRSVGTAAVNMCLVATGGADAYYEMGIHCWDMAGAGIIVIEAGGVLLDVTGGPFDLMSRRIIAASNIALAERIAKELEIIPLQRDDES
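Carbachol-driven Gq signalling in CHO-M1 cells (2000/well) generates IP1. Compounds that block IMPase raise IP1 and so reduce the FRET signal from Eu-anti-IP1 and d2-IP1 after a 10 min room-temperature lysis.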
NPSR antag: antagonists of human neuropeptide S receptor cAMP signaling; Potency, µM (highest dose often 38.3 µM), without a hit: at the highest dose activity change, negative = inhibition, actives largely listed as inhibitors; AID 1461; 1% of 220,000 active; CHO-NPSR cells, cAMP TR-FRET, antagonist mode; further: potency means the concentration at half of the fitted maximal effect; on the % scale 0 is the no-effect control and ±100 the full control effect; nearly all actives have a fitted effect of over 50% in size
Target sequence (Q6W5P4 whole entry, looked up): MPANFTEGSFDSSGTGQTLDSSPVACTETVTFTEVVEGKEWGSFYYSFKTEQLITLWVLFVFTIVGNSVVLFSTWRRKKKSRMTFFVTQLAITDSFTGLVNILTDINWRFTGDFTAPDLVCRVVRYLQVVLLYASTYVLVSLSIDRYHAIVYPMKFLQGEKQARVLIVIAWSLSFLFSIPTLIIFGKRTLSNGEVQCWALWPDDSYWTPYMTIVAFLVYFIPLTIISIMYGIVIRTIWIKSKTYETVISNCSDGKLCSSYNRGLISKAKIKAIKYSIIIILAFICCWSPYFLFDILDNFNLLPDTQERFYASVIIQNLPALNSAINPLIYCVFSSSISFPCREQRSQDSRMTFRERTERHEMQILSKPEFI
IMPase Li cell: membrane-permeable IMPase blocker, potentiated with lithium; CHO-M1 cells, IP1 TR-FRET (IP-One), carbachol + lithium; Potency, µM (series often up to 59.4 µM), for the others: at the top dose activity, negative = IMPase inhibition, most hits filed as inhibitors; 0.35% of 210,000 active;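 further: IP1 builds up when IMPase is blocked and the TR-FRET signal falls; potency means the concentration at half of the fitted maximal effect; plate controls were basal vehicle for no effect and high inhibitor control for full effect; nearly all actives have a fitted effect of over 50% in size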
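CHO cells stably expressing M1 receptor (2000/well, cultured 16–30 h) treated 30 min at 37C with compound plus low lithium. Cytosolic IP1 by TR-FRET (665/620 ratio and 620 channel) after 10 min lysis; AC50 by Hill fit.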
* = called active by the depositor; ? = inconclusive; · = no result shown; [ ] = remark or other dose. Unless noted, the call rests on the fitted dose curve; in most records, active means well fitted curve in the direction sought with a large enough effect; inconclusive means small, poorly fitted or top-dose-only effect, or another doubt; inactive means no such curve, though single readings can be large; an effect the other way counts as inactive or inconclusive.

SMILES	PNC inhibitor	HTT ATP protect	HTT aggregate	IMPase cell inh	NPSR antag	IMPase Li cell
O=C(CN1CCC(n2nnc3cc(F)ccc32)CC1)NCc1ccco1	-118*	4%	-7%	-7	-22%[7.67 µM]	14%[38.3 µM]
Cc1ccc2[nH]c3c(N4CCN(Cc5ccccc5)CC4)ncnc3c2c1	-3	-102%	?	6	13µM*	32%[38.3 µM]
C[C@@H](C[C@@H](O)[C@H](O)C(C)(C)O)[C@@H]1CC[C@]2(C)C3=CC[C@H]4C(C)(C)C(=O)CC[C@]4(C)[C@H]3CC[C@@]12C	50	·	35µM*	·	-55%	24%
COC(=O)NC(c1cccc(F)c1)C(C(C)=O)C(=O)OC (stereo not drawn)	·	3%[10 µM]	·	·	·	·
COc1ccccc1NS(=O)(=O)c1cccc(-n2c(O)c(C=Nc3ccccc3C(=O)O)c3ccccc3c2=O)c1	·	33%[10 µM]	26%[9.22 µM]	·	?	·
O=C(Cc1ccccc1I)Nc1ccccc1	·	-1%	·	·	·	-2%
Cc1ccc(P(=Nc2ccccc2)(N2CCOCC2)N2CCOCC2)o1	-92*	-20%[10 µM]	-6%	8	3%[46.1 µM]	28%[38.3 µM]
CC1=CC(C)(C)Nc2ccc(OC(=O)CN3C(=O)c4cccc5cccc(c45)C3=O)cc21	40	-114%	?	8	1%[46.1 µM]	32%[38.3 µM]
COc1ccc(-c2nc(CN3CCCCC3c3nccn3C)c(C)o2)c(C)c1C (stereo not drawn)	·	20%[10 µM]	1%[9.22 µM]	·	47%	19%
O=C(O)CC1(CC(=O)Nc2ccccc2N2CCOCC2)CCCC1	·	-2%[10 µM]	-1%[9.22 µM]	·	3%	·
Cc1c(/C=N/Nc2nc3ccccc3[nH]2)c2ccccc2n1C	·	-12%[10 µM]	-10%[9.22 µM]	·	?	·
Cc1nc(NC2CCCCC2)c2nc(-c3ccccc3)n(CCCN(C)C)c2n1	·	-26%	·	·	·	-10%
CCCCCn1c(=O)[nH]c2cc(C(=O)N3CCN(Cc4ccc5c(c4)OCO5)CC3)ccc2c1=O	19	-14%	8.9µM*	5	-24%[46.1 µM]	33%[38.3 µM]
CO[C@H]1COC(=O)[C@H]2CCCN2C(=O)[C@@H](C)COC(=O)C/C=C\[C@@H]1C	·	-7%[10 µM]	·	·	·	·
CC(NC(=O)NC(N)=O)(C(F)(F)F)C(F)(F)F	-109*	2%	0%	-8	7%[46.1 µM]	-3%[38.3 µM]
N#CC(C#N)=C1NC2(CCCCC2)Cc2ccccc21	·	11%[10 µM]	-1%[9.22 µM]	·	-15%	·
COc1ccc2[nH]cc(CCNc3cc(-c4cccc(C#N)c4)ncn3)c2c1	·	-42%	·	·	·	4%
O=C(c1ccc(F)cc1)N1CCN=C1c1ccccc1	-96*	·	4%	·	11%	5%
CO[C@@H]1COC(=O)[C@H](C)NC(=O)C/C=C\[C@@H](C)[C@H](OC)COC(=O)[C@H](C)NC(=O)C/C=C\[C@H]1C	·	-9%[10 µM]	·	·	·	·
COc1cc(OC)c2c(OC)cccc2n1	?	·	9%	·	21%	-7%
Cc1ccc(C(=O)COC(=O)C(CC(C)C)NC(=O)C2CCC(C)CC2)cc1 (stereo not drawn)	·	·	·	-1	·	·
Cc1ccccc1NC(=O)CC1(c2ccc(N(C)C)cc2)C(=O)c2ccccc2C1=O	-90*	-22%	-7%	0	-15%[46.1 µM]	10%[38.3 µM]
CCOCCCNC(=O)c1cc2c(=O)n3cccc(C)c3nc2n1C	-116*	-42%	-26%	9	0%[46.1 µM]	8%[38.3 µM]
CCN(CC)CC#CCC(OC)(c1ccccc1)c1ccccc1	·	-7%[10 µM]	-7%[9.22 µM]	·	-32%	18%
Oc1ccc(CN2CCCCC2)c2cccnc12	-24	-16%[1.9 µM]	0%[1.84 µM]	10	-11%[46.1 µM]	10%
SMILES	PNC inhibitor	HTT ATP protect	HTT aggregate	IMPase cell inh	NPSR antag	IMPase Li cell
COc1ccccc1CNCCCCCCNCCCCCCCCNCCCCCCNCc1ccccc1OC	·	-31%	·	19	13µM*	11%
COC(=O)N/N=C\c1c(C)nn(-c2ccccc2)c1Cl	-20	-22%[10 µM]	21%	-1	-2%[46.1 µM]	6%
Oc1c(Cl)cc(Cl)c2cccnc12	·	-48%	8.9µM*	·	-30%	1%
COc1ccc(S(=O)(=O)N(CC(=O)Nc2cc(Cl)ccc2C)Cc2ccccc2)cc1OC	·	·	·	2	·	·
CCN(CC)CCNC(=O)C1c2cc(OC)c(OC)cc2C(=O)N(C)C1c1cccs1 (stereo not drawn)	·	-6%	13%	·	-7%	-5%
CCn1c(=O)c(C(=O)Nc2ccccc2S(N)(=O)=O)c(O)c2ccccc21	-10	-19%	4%[9.22 µM]	3	-4%[46.1 µM]	3%[38.3 µM]
C=C(CO)C1Cc2c(ccc3c2OC2COc4cc(OC)c(OC)cc4C2C3=O)O1 (stereo not drawn)	·	-43%[1.9 µM]	·	14	·	23%
Cc1ccc2sc(NC(=O)CN3C(=O)c4ccccc4C3=O)nc2c1C	-119*	·	-2%	·	9%	16%
COc1ccccc1N=C1SC(C(=O)Nc2ccc(F)cc2)CC(=O)N1C (stereo not drawn)	-100*	-2%[10 µM]	-5%	-14	-18%[46.1 µM]	-5%
Cc1nc(=S)c2ccccc2[nH]1	-29	1%	0%	-8	2%[46.1 µM]	10%[38.3 µM]
CCOC(=O)c1ccccc1NC(=O)CN(c1cccc(C)c1C)S(=O)(=O)c1ccccc1	·	·	·	-3	·	·
COc1ccc(S(=O)(=O)N2CCC(c3cc(-c4cccc5ccccc45)n[nH]3)CC2)cc1	13	-54%	?	9	-22%[46.1 µM]	4%[38.3 µM]
CCCc1c(NC(=O)Nc2ccc(Cl)cc2Cl)cnn1-c1ccccc1	·	21%[10 µM]	6%[9.22 µM]	·	32%	·
Nc1nc(SCCO)[nH]c(=O)c1NC(=O)c1ccccc1F	·	-16%	-12%	·	8%	-8%
COC(=O)c1cn(NC(=O)c2cc(OC)cc(OC)c2)c(=O)c2ccccc12	1	-8%	6%	3	-12%[46.1 µM]	-12%[38.3 µM]
COc1ccc2oc(-c3ccccc3)c(OC)c(=O)c2c1	·	9%[1.9 µM]	·	-9	·	22%
CN(C)c1ccc(NS(=O)(=O)c2cc(Cl)ccc2Cl)cc1	?	0.79µM*	?	22	0%[46.1 µM]	4%
O=C1OC(Cc2ccccn2)C(O)=C1C1=NCCCN1 (stereo not drawn)	-83*	·	-8%	·	13%	-2%
O=C(Nc1nnc(CSCc2ccccc2F)s1)c1cccc([N+](=O)[O-])c1	-100*	17%[10 µM]	?	0	-3%[46.1 µM]	10%
CC(C)c1ccc(C2C3CSCC=C3C(C#N)=C(N)C2(C#N)C#N)cc1 (stereo not drawn)	12	?	30%	-7	10µM*	26%[38.3 µM]
O=C(CCc1ccc(S(=O)(=O)NCc2ccccc2)cc1)NCC1CCCO1 (stereo not drawn)	-106*	-18%[10 µM]	7%	·	9%	-9%
CCS(=O)(=O)c1nnnn1-c1ccccc1S(C)(=O)=O	-117*	13µM*	·	-10	-20%[46.1 µM]	3%[38.3 µM]
S=c1[nH]nc(-c2ccc3ccccc3n2)n1-c1cc(Cl)cc(Cl)c1	-17	0%[10 µM]	?	-20	-58%	10µM*
Nc1nc(SCC(=O)N2CCc3ccccc32)[nH]c(=O)c1-c1ccccc1	-107*	?	1%	14	4%[46.1 µM]	16%[38.3 µM]
COc1ccc(-c2nc3ccccc3c(=O)n2CCOc2ccccc2C)cc1	-121*	-1%[10 µM]	15%	·	-9%	3%
